This is a sample that favours compounds with a hit; in the whole collection about 4% have one here.
Mtb FBA inh = Mtb FBA enzyme inhibitors, primary screen, biochemical, fluorescence, strain H37Rv. actives 2.3% (n = 360,000). purified M. tuberculosis FBA, fluorescence read-out. Fructose-bisphosphate aldolase (Mycobacterium tuberculosis (strain ATCC 25618 / H37Rv)), …. inhibition, % at 1 µM; in the data active means inhibition above about 27%
UGM FP inh = M. tuberculosis UGM enzyme inhibitors, primary screen, biochemical, fluorescence polarization, single point; purified UGM, fluorescence polarization probe displacement; inhibition, % at 10 µM; actives 0.06% (n = 320,000); AID 504406, 2011; in the data active means inhibition above about 10%, passing the limit was not always enough; inconclusive means no clear call, values can overlap the other calls
Target sequence (P9WIQ1 whole entry, looked up): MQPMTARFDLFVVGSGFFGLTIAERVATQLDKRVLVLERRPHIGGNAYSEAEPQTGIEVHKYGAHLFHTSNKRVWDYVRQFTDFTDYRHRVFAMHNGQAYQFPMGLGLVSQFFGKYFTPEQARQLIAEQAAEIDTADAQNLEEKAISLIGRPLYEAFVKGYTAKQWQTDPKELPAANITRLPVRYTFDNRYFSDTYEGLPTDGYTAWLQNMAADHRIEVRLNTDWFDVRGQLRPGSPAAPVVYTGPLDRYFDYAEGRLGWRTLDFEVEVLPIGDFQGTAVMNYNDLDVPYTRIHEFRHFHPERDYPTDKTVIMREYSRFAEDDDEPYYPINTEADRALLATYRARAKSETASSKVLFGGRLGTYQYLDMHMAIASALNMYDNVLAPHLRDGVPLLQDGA
GDH-TPI counter-1 = GDH-TPI coupling enzyme inhibitors, primary screen, artefact control for M. tuberculosis FBA inhibitor project, biochemical, absorbance, full deck. inhibition, % at 4.8 µM. GDH-TPI coupled enzyme counterscreen, NADH absorbance. actives 1.2% (n = 360,000); in the data active means inhibition above about 30%
RecA splice inh = Mtb RecA intein splicing inhibitors, primary screen, biochemical, fluorescence, HTS | inhibition, % (test concentration not listed) | actives 0.75% (n = 290,000) | cell-free RecA intein splicing | Protein RecA (Mycobacterium tuberculosis (strain ATCC 25618 / H37Rv)), P9WHJ3; in the data active means inhibition above about 30%; inconclusive means no clear call, values can overlap the other calls
Rv3671c protease = Rv3671c serine protease inhibitors, primary screen, biochemical, fluorescence polarization, M. tuberculosis H37Rv; P9WHR9; inhibition, % at 5.96 µM; actives 0.048% (n = 320,000); AID 2606, 2010; in the data active means inhibition above about 38%;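 further: extracellular domain of Rv3671c used as enzyme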
Mtb betalactam = beta-lactam sensitization of Mtb H37Rv, H37Rv. AID 434955, 2010. M. tuberculosis H37Rv growth with meropenem, percent inhibition. actives 0.27% (n = 330,000). inhibition, % at 25 µM;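 further: growth measured after seven days incubation then overnight dye step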
Mtb FBA confirm = M. tuberculosis aldolase blockers, biochemical, fluorescence, strain H37Rv, confirmation. actives 78% (n = 5,600). shares compounds with Mtb FBA inh. inhibition, % at 1 µM. purified M. tuberculosis FBA, fluorescence read-out. AID 651616, 2012; in the data active means inhibition above about 27%
GDH-TPI counter-2 = GDH-TPI coupling enzyme inhibitors, artefact control for M. tuberculosis FBA inhibitor project, biochemical, fluorescence, high throughput; shares compounds with Mtb FBA inh; GDH-TPI coupled enzyme counterscreen; inhibition, % at 1 µM; actives 81% (n = 5,600); AID 652141, 2013; in the data active means inhibition above about 10%
GDH-TPI dose = GDH-TPI coupling enzyme inhibitors, dose response, artefact control for M. tuberculosis FBA inhibitor project, biochemical, fluorescence, IC50; shares compounds with Mtb FBA inh; GDH-TPI coupled enzyme assay, artifact counterscreen; IC50, µM; actives 79% (n = 170); AID 652145, 2013
Of the large screens only hits and unclear results are named; the others gave an inactive call (follow-up assays come after a bar, where shown). Unless noted, how the calls were made is not given here.

CN(C)c1cc2c3ccccc3n(C)c2cc1N	Mtb FBA inh 71.2 (no result: UGM FP inh, RecA splice inh, Rv3671c protease, Mtb betalactam) | Mtb FBA confirm 147.3 | GDH-TPI counter-2 134.2
CCCc1nnc2n1N=C(c1ccc(OC)c(OC)c1)CS2	none
Cc1ccc(NS(=O)(=O)Cc2ccccc2)nc1	Mtb FBA inh 60 | Mtb FBA confirm 171 | GDH-TPI counter-2 142
CCC(C)Sc1ccc(-c2nc3cc(C)ccn3c2NC2CCCCC2)cc1 (configuration not stated)	Mtb FBA inh 33 (no result: UGM FP inh, RecA splice inh) | Mtb FBA confirm active | GDH-TPI counter-2 active
O=C(COc1cc2oc(=O)c3c(c2cc1Cl)CCC3)Nc1cccnc1	none
COc1ccc(CCNC(=O)Nc2ccc(F)cc2F)cc1OC	none
CCOC(=O)c1sc(Nc2nc3c(OC)cccc3s2)nc1C	Mtb FBA inh 66 | Mtb FBA confirm 64 | GDH-TPI counter-2 57
CC(=O)c1ccc(-c2ccc(C(=O)NCC(c3ccc(F)cc3)N3CCOCC3)o2)cc1 (configuration not stated)	Mtb FBA inh 54.7 | Mtb FBA confirm 57.4 | GDH-TPI counter-2 32.0
O=c1c2ccccc2nc2c3ccccc3c(NCc3ccccn3)nn12	Mtb FBA inh 78.6 | Mtb FBA confirm active | GDH-TPI counter-2 179.6
Cc1cc(=O)oc2cc(NC(=O)C(C)N3C(=O)C4CCCCC4C3=O)ccc12 (configuration not stated)	Mtb FBA inh 85 (no result: RecA splice inh) | Mtb FBA confirm 65 | GDH-TPI counter-2 35
Cn1c(=O)c2cc(NC(=S)NC3CCCCC3)ccc2n1Cc1ccc(F)cc1	none (no result: UGM FP inh, RecA splice inh, Rv3671c protease, Mtb betalactam)
CC1=C(C(=O)OC(C)C)C(c2cccnc2)C2=C(CC(C)(C)CC2=O)N1 (configuration not stated)	Mtb FBA inh 79.2 | Mtb FBA confirm 30.9 | GDH-TPI counter-2 38.1
O=C(NN1C(=O)NC2(CCCCC2)C1=O)c1cc2cc(Cl)ccc2o1	none (no result: RecA splice inh)
CCCN1C2=C(C(=O)CC(C)(C)C2)C(c2ccc(F)cc2)C2=C1c1ccccc1C2=O (configuration not stated)	none
S=C1Nc2ccccc2CS1	none (no result: UGM FP inh, RecA splice inh, Rv3671c protease, Mtb betalactam)
Cc1cc(=O)oc2cc(NC(=O)Cc3ccccc3[N+](=O)[O-])ccc12	Mtb FBA inh 63 (no result: RecA splice inh) | Mtb FBA confirm 30 | GDH-TPI counter-2 19
CCOc1ccc(-c2nc(C#N)c(N3CCN(C)CC3)o2)cc1	Mtb FBA inh 69, GDH-TPI counter-1 33 | Mtb FBA confirm active | GDH-TPI counter-2 active
O=C(O)COc1ccc(-c2nc(-c3ccccc3)c(-c3ccccc3)[nH]2)cc1	Mtb FBA inh 98 | Mtb FBA confirm 86 | GDH-TPI counter-2 73
Cc1cccc(C)c1NC(=S)Nc1ccccc1C(=O)NCc1ccco1	Mtb FBA inh 38.5 | Mtb FBA confirm inactive | GDH-TPI counter-2 inactive | GDH-TPI dose inactive
CCCCN(C)C(=O)CCC(=O)Nc1ccc2nc(N3CCOCC3)cc(C)c2c1	Mtb FBA inh 49 | Mtb FBA confirm 154 | GDH-TPI counter-2 125
Cc1c(/C=N/NC(=O)c2cccnc2)c2ccccn2c1C(=O)c1ccc(F)cc1	none (no result: Mtb FBA inh, GDH-TPI counter-1)
CC(C)C(=O)Nc1ccc(-c2nnc(-c3ccccc3)o2)cc1	Mtb FBA inh 33 (no result: Rv3671c protease) | Mtb FBA confirm 47 | GDH-TPI counter-2 36
Cc1cc(C)n2c(Br)c(CN3CCCC(C)C3)nc2n1 (configuration not stated)	Mtb FBA inh 34.8 (no result: RecA splice inh) | Mtb FBA confirm 77.3 | GDH-TPI counter-2 58.4
COc1ccc(N2C(=O)c3ccccc3NC2c2ccc(OC)c(Cn3nnc4ccccc43)c2)cc1 (configuration not stated)	Mtb betalactam inconclusive
O=C(C[C@H]1C[C@H](C(=O)N2CCOCC2)[C@@]2(CCC3CCCC3)c3[nH]c4ccc(Cl)cc4c3CCN2C1=O)NCC12CC3CC(CC(C3)C1)C2	none (no result: UGM FP inh, RecA splice inh, Rv3671c protease, Mtb betalactam)
C=CCNC(=O)c1cc(-c2ccncc2)nc2c(C)cc(C)cc12	Mtb FBA inh 60 | Mtb FBA confirm 152 | GDH-TPI counter-2 130
O=C1c2ccccc2NC(c2cccc(O)c2)N1Cc1ccco1 (configuration not stated)	Mtb FBA inh 59.5 | Mtb FBA confirm 106.7 | GDH-TPI counter-2 69.7
Cc1coc2c1c(C)cc1oc(=O)c(CC(=O)N[C@@H](CC(C)C)C(=O)O)c(C)c12	Mtb FBA inh 79 | Mtb FBA confirm 177 | GDH-TPI counter-2 141
CC1(C)CC(=O)C2=C(C1)N(CCN1CCOCC1)C1=C(C(=O)CC(C)(C)C1)C2c1cccc(Cl)c1	Mtb FBA inh 29.9 | Mtb FBA confirm inactive | GDH-TPI counter-2 inactive
Cc1cc(C)n2c(SCC(O)=C(C#N)c3nc4ccccc4[nH]3)nnc2n1	none (no result: UGM FP inh, RecA splice inh, Rv3671c protease, Mtb betalactam)
O=C(O)C1Cn2c(nc3c(c2=O)C2(CCCC2)Cc2ccccc2-3)S1 (configuration not stated)	Mtb FBA inh 35 | Mtb FBA confirm inactive | GDH-TPI counter-2 inactive
CCC(C)Sc1ccc(-c2nc3cnccn3c2NC2CCCCC2)cc1 (configuration not stated)	Mtb FBA inh 29 | Mtb FBA confirm 67 | GDH-TPI counter-2 57
Cc1cc(C)nc(SCc2nc3ncccn3c2Br)n1	Mtb FBA inh 66 | Mtb FBA confirm 31 | GDH-TPI counter-2 inactive | GDH-TPI dose 2.7
Oc1ccc2ccccc2c1CNc1cnc2ccccc2c1	Mtb FBA inh 50 | Mtb FBA confirm inactive | GDH-TPI counter-2 inactive
CC(=O)Nc1cccc(C(=O)OC(C)C(=O)N2CCc3ccccc32)c1 (configuration not stated)	none
CCC1C(=O)N=C(SCC(=O)Nc2ccc(C)cc2)N(c2ccccc2)C1=O (configuration not stated)	none
COc1ccc2nc(-c3ccc(F)cc3)sc2c1	Mtb FBA inh 97.9 | Mtb FBA confirm active | GDH-TPI counter-2 active
COc1ccc(/C=N/NC(=O)c2ccc(Cl)c(S(N)(=O)=O)c2)cc1OCC(N)=O	none
N#C/C(=N\Nc1ccc(Cl)c(Cl)c1)C(=O)C1CC1	Mtb FBA inh 65.7 | Mtb FBA confirm inactive | GDH-TPI counter-2 inactive

Screens deposited in PubChem BioAssay by several laboratories.
